Experiment [1] can be described thus: ATG_CRE_CIS: Attagene CIS-FACTORIAL HepG2 Assay for human cAMP Responsive Element (CRE) binding protein 3 (AID 2282926). To be noted: HepG2 CRE cis-reporter, Attagene multiplexed mRNA; actives raise or lower the signal. The gist of the method:
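Liver-derived HepG2, transfected with a CRE-containing reporter panel, exposed 24 h; transcript levels sized and quantified by capillary electrophoresis of labelled amplicons; signal changes either way referenced to vehicle.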

For experiment [2], the target named is CCAAT/enhancer-binding protein beta (Homo sapiens) (UniProt P17676). Description: ATG_C_EBP_CIS: Attagene CIS-FACTORIAL HepG2 Assay for human CCAAT/Enhancer Binding Protein (C/EBP) beta (AID 2282927). As to conditions: HepG2 Attagene cis-factorial transcription factor reporter; actives raise or lower the signal. The gist of the method: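 Following a 24 h incubation with test chemical, transfected HepG2 cells yielded RNA whose reporter transcripts were quantified by RT-PCR and fluorescent capillary electrophoresis, with DMSO serving as baseline for bidirectional fitting.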

Experiment [3] has as its target Aryl hydrocarbon receptor (Homo sapiens) (UniProt P35869). Description: ATG_Ahr_CIS: Attagene CIS-FACTORIAL HepG2 Assay for human Aryl Hydrocarbon Receptor (Ahr) (AID 2282930). To be noted: HepG2 AhR cis-factorial reporter transcription; actives raise or lower the signal. The gist of the method: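 Values derive from bidirectional fitting against DMSO negative control. Underlying signal: cis-element reporter mRNA in transiently transfected HepG2, harvested 24 h post-dose and measured by RT-PCR plus capillary electrophoresis.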

A short description of experiment [4]: ATG_AP_1_CIS: Attagene CIS-FACTORIAL HepG2 Assay for human Activator Protein 1 (AP-1) (AID 2282931). As to conditions: HepG2 Attagene cis-factorial AP-1 reporter mRNA; actives raise or lower the signal. The gist of the method:
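After 24 h incubation with test chemical, RNA from transfected HepG2 cells was reverse-transcribed, amplified, fluorescently labelled and digested before capillary electrophoresis. Reporters were driven by cis-regulatory promoters; activity fitted bidirectionally versus DMSO.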

The nature of experiment [5]: ATG_M_19_CIS: Attagene CIS-FACTORIAL HepG2 Assay for M19 Transcription Factor (Internal Marker) (AID 2282939). As to conditions: HepG2 Attagene CIS-FACTORIAL M19 internal marker reporter; actives raise or lower the signal. The gist of the method:
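HepG2 cells transiently transfected with cis-regulated multiplexed reporter units, dosed 24 h. Reporter mRNA quantified by RT-PCR and capillary electrophoresis; internal background marker fitted bidirectionally versus DMSO.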

The nature of experiment [6]: ATG_GLI_CIS: Attagene CIS-FACTORIAL HepG2 Assay for human Zinc Finger Protein GLI1 (AID 2282945). As to conditions: HepG2, Attagene cis-factorial reporter mRNA, GLI element; actives raise or lower the signal. The gist of the method: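 HepG2 cells transiently transfected with cis-promoter multiplexed reporter units report endogenous transcription factor activity. After 24 h chemical exposure, reporter mRNA was quantified by RT-PCR, 6-FAM labelling, HpaI digestion and capillary electrophoresis, with bidirectional fitting against DMSO.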

The nature of experiment [7]: ATG_M_06_CIS: Attagene CIS-FACTORIAL HepG2 Assay for M06 Transcription Factor (Internal Marker) (AID 2282950). To be noted: HepG2 Attagene CIS-FACTORIAL M06 internal marker reporter; actives raise or lower the signal. The gist of the method: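 Internal background marker within multiplexed cis-reporter HepG2 system. Cells transiently transfected, dosed 24 h; reporter mRNA measured by RT-PCR, HpaI digestion and capillary electrophoresis. Bidirectional fit relative to DMSO.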

In experiment [8] the target is Hypoxia-inducible factor 1-alpha (Homo sapiens) (UniProt Q16665). The experiment can be described thus: ATG_HIF1a_CIS: Attagene CIS-FACTORIAL HepG2 Assay for human Hypoxia Inducible Factor 1 (HIF1A) (AID 2282951). To be noted: HepG2 Attagene cis-factorial HIF1a reporter transcription; actives raise or lower the signal. The gist of the method:
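Endogenous-TF cis reporter readout, human HepG2 cells, 24 h incubation; mRNA detected via RT-PCR and capillary electrophoresis fluorescence; DMSO-normalised bidirectional fitting.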

Experiment [9] concerns the target Hepatocyte nuclear factor 6 (Homo sapiens) (UniProt Q9UBC0). Description: ATG_HNF6_CIS: Attagene CIS-FACTORIAL HepG2 Assay for human Hepatocyte Nuclear Factor 6 (HNF6) (AID 2282952). To be noted: HepG2 Attagene cis-factorial HNF6 reporter transcription; actives raise or lower the signal. The gist of the method:
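Twenty-four-hour chemical treatment of reporter-transfected HepG2 cells precedes RNA isolation, DNase-treated reverse transcription and PCR of reporter sequences. Labelled fragments are sized by capillary electrophoresis and fitted bidirectionally versus DMSO.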

In experiment [10] the target is Heat shock factor protein 1 (Homo sapiens) (UniProt Q00613). Description: ATG_HSE_CIS: Attagene CIS-FACTORIAL HepG2 Assay for human Heat Shock Transcription Factor 1 (HSE) (AID 2282953). To be noted: HepG2 HSE cis-reporter, Attagene RNA transcription; actives raise or lower the signal. The gist of the method:
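HepG2 cells transfected with cis-promoter reporter units sensing endogenous transcription factor activity; reporter mRNA quantified 24 h post-dose by RT-PCR and capillary electrophoresis of 6-FAM-labelled products. Bidirectional fitting against DMSO.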

The nature of experiment [11]: ATG_TA_CIS: Attagene CIS-FACTORIAL HepG2 Assay for human TA Basal Promoter (AID 2282964). As to conditions: HepG2 Attagene CIS-factorial TA basal promoter reporter; actives raise or lower the signal. The gist of the method:
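HepG2 cells transiently transfected with multiple reporter units under cis promoter elements, reporting endogenous transcription factor activity; this endpoint tracks the TA basal promoter as background control. Reporter mRNA after 24 h dosing measured by RT-PCR/capillary electrophoresis; bidirectional fits versus DMSO.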

The nature of experiment [12]: ATG_VDRE_CIS: Attagene CIS-FACTORIAL HepG2 Assay for human Vitamin D Receptor Element (VDRE) (AID 2282968). As to conditions: HepG2 VDRE cis-reporter transcription, actives raise or lower the signal. The gist of the method:
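Steps: transfect HepG2 with multiple reporter transcription units; dose chemicals 24 h; isolate RNA; RT-PCR; label with 6-FAM primer extension; HpaI digest; capillary electrophoresis. Curves fitted both directions against DMSO.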

Experiment [13] concerns the target X-box-binding protein 1 (Homo sapiens) (UniProt P17861). The experiment can be described thus: ATG_Xbp1_CIS: Attagene CIS-FACTORIAL HepG2 Assay for human X-box Binding Protein 1 (XBP1) (AID 2282972). To be noted: HepG2 XBP1 cis-element reporter, Attagene multiplex; actives raise or lower the signal. The gist of the method: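 Changes in reporter transcript abundance, read by RT-PCR and capillary electrophoresis, reflect endogenous transcription factor activity. Transfected HepG2 cells received compound for 24 hours; DMSO defined baseline for bidirectional analysis.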

Experiment [14] deals with Nuclear respiratory factor 1 (Homo sapiens) (UniProt Q16656). The experiment can be described thus: ATG_NRF1_CIS: Attagene CIS-FACTORIAL HepG2 Assay for human Nuclear Respiratory Factor 1 (NRF1) Orphan Gene (AID 2282987). As to conditions: HepG2 NRF1 cis-element reporter, Attagene multiplex; actives raise or lower the signal. The gist of the method: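 Endogenous factor activity was captured via cis-element-driven reporter transcripts in HepG2 cells. Following 24 h chemical treatment, transcripts were quantified by RT-PCR and capillary electrophoresis.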

For experiment [15], the target named is Myc proto-oncogene protein (Homo sapiens) (UniProt P01106). The experiment can be described thus: ATG_Myc_CIS: Attagene CIS-FACTORIAL HepG2 Assay for human Myelocytomatosis (Myc) Proto-Oncogene Transcription Factor (AID 2282990). As to conditions: HepG2, Attagene cis-reporter transcription factor activity; actives raise or lower the signal. The gist of the method: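 Multiplexed cis-reporter transcription in HepG2 cells after 24 h chemical treatment. Reporter mRNA measured by RT-PCR and capillary electrophoresis fluorescence; activity fitted bidirectionally against DMSO control.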

Experiment [16] in a line: ATG_NRF2_ARE_CIS: Attagene CIS-FACTORIAL HepG2 Assay for human Nuclear Factor Erythroid 2 Related Factor 2 (NFR2) response to Antioxidant Response Elements (ARE) (AID 2282992). To be noted: HepG2 Attagene ARE/NRF2 reporter, transcription factor activity; actives raise or lower the signal. The gist of the method: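 Using transiently transfected HepG2 cells exposed for 24 h, reporter mRNA levels were determined by RT-PCR with fluorescent primer extension and capillary electrophoresis, analysed for gain or loss of signal against DMSO.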

Experiment [17] can be described thus: ATG_Oct_MLP_CIS: Attagene CIS-FACTORIAL HepG2 Assay for human Octamer-Binding Transcription Factor (Oct) (AID 2282993). To be noted: HepG2 Attagene cis-factorial Oct reporter, mRNA; actives raise or lower the signal. The gist of the method:
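HepG2 cells transiently transfected with cis-element-driven reporter transcription units (endogenous TF activity); 24 h compound exposure. Reporter mRNA quantified by RT-PCR, 6-FAM labelling, HpaI digestion and capillary electrophoresis; bidirectional fit versus DMSO baseline.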

The target in experiment [18] is Cellular tumor antigen p53 (Homo sapiens) (UniProt P04637). The experiment can be described thus: ATG_p53_CIS: Attagene CIS-FACTORIAL HepG2 Assay for human p53 Transcription Factor (AID 2282994). To be noted: HepG2 p53 cis-element reporter, Attagene mRNA; actives raise or lower the signal. The gist of the method: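 In HepG2 cells, reporter transcription units under cis-regulatory promoters were transiently introduced. Following 24 h treatment, RNA was processed to labelled, digested cDNA fragments read by capillary electrophoresis; fitting was bidirectional versus DMSO.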

Experiment [19] in a line: ATG_BRE_CIS: Attagene CIS-FACTORIAL HepG2 Assay for human Bone Morphogenetic Protein (BMP) Response Element (BRE) (AID 2282933). As to conditions: HepG2 BMP response element reporter, Attagene transcription factor profiling; actives raise or lower the signal. The gist of the method:
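HepG2 cells transiently transfected with CIS reporter units (endogenous TF activity, BMP response element), dosed 24 h. Reporter mRNA quantified by RT-PCR, fluorescent labelling and capillary electrophoresis; bidirectional fit vs DMSO baseline.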

Experiment [20] in a line: ATG_E_Box_CIS: Attagene CIS-FACTORIAL HepG2 Assay for human Enhancer Box (E-box) (AID 2282936). To be noted: HepG2 E-box cis-reporter transcription, actives raise or lower the signal. The gist of the method:
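Endogenous transcription factor activity was sensed in human HepG2 liver cells through transfected cis-promoter reporter units. After 24 h of dosing, total RNA was reverse-transcribed and reporter cDNA resolved by capillary electrophoresis.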

In PubChem BioAssay (EPA / NIEHS) one finds outcome and AC50 data, which are given here for 4 compounds.

Activity calls are given as the source filed them. The calls were made as follows: active = hit-call score of the fitted dose curve at least 0.9, where 1 is the maximum; inactive = score below 0.9.

Sequence of CCAAT/enhancer-binding protein beta (Homo sapiens) (P17676 whole entry, looked up): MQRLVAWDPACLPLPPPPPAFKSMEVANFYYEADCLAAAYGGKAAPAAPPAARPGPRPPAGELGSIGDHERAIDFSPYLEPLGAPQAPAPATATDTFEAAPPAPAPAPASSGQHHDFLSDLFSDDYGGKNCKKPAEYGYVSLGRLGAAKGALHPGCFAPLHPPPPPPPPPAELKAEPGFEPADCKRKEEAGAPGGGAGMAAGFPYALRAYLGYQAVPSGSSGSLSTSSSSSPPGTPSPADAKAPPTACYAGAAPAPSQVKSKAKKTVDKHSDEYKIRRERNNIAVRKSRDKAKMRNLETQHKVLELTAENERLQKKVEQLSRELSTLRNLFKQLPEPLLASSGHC
Sequence of Heat shock factor protein 1 (Homo sapiens) (Q00613 whole entry, looked up): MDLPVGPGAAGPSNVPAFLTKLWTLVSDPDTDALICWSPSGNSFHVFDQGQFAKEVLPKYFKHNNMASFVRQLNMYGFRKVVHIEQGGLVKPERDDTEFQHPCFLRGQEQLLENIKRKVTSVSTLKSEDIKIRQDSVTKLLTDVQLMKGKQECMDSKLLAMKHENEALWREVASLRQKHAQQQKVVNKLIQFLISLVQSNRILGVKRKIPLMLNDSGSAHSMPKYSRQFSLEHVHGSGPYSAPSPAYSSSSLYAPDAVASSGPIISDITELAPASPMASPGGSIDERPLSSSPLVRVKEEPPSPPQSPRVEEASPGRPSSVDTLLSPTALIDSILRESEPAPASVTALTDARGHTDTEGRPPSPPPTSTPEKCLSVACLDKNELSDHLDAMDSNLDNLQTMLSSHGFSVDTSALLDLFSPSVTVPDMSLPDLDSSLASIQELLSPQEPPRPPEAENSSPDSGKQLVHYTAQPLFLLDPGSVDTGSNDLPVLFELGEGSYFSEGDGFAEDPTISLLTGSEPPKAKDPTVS
Sequence of Hepatocyte nuclear factor 6 (Homo sapiens) (Q9UBC0 whole entry, looked up, the tested form may be a part): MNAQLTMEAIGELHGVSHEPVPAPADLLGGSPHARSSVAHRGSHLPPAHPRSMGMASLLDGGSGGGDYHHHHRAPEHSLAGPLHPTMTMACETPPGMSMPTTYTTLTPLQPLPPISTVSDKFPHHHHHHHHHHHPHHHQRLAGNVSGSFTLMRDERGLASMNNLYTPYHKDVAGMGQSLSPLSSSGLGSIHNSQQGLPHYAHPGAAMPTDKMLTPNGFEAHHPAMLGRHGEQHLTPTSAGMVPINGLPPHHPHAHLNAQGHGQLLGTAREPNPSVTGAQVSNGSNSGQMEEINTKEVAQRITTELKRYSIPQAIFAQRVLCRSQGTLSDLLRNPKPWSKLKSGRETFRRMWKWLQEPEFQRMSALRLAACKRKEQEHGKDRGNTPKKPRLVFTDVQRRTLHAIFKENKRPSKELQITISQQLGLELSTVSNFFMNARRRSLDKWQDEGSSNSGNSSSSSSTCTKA
Sequence of Myc proto-oncogene protein (Homo sapiens) (P01106 whole entry, looked up): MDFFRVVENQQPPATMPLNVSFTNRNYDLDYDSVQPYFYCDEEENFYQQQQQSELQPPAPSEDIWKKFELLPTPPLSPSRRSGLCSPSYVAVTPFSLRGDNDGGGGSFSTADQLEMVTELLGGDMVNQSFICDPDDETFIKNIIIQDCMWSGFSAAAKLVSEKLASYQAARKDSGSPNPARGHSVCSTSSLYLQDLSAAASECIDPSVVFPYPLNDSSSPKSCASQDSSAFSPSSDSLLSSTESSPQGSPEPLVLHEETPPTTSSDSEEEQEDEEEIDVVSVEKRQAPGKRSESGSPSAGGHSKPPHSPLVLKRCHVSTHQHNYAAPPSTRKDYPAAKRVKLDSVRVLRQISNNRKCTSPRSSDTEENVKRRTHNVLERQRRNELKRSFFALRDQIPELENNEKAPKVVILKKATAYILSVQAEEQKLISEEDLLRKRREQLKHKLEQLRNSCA
Sequence of Hypoxia-inducible factor 1-alpha (Homo sapiens) (Q16665 whole entry, looked up): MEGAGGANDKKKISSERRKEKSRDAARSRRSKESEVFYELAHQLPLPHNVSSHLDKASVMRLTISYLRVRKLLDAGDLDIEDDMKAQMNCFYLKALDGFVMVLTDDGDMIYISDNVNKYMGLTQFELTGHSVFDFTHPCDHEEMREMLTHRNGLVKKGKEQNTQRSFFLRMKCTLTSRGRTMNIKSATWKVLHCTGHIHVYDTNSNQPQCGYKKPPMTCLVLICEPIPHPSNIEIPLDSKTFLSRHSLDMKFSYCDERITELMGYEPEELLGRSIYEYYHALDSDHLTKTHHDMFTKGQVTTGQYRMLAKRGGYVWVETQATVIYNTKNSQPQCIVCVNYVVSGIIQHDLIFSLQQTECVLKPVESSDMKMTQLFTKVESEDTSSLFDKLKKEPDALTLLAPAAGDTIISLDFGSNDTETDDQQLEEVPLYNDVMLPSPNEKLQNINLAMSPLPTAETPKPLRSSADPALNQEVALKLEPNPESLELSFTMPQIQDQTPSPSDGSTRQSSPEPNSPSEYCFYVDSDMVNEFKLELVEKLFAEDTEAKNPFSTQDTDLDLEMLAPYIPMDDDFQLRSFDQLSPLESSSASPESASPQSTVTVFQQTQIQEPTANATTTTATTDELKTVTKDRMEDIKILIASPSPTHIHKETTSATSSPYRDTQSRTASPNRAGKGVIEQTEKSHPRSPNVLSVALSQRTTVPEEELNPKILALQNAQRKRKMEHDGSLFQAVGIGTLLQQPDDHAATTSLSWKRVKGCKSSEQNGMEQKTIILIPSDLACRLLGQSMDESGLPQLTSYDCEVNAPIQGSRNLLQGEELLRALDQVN
Sequence of X-box-binding protein 1 (Homo sapiens) (P17861 whole entry, looked up): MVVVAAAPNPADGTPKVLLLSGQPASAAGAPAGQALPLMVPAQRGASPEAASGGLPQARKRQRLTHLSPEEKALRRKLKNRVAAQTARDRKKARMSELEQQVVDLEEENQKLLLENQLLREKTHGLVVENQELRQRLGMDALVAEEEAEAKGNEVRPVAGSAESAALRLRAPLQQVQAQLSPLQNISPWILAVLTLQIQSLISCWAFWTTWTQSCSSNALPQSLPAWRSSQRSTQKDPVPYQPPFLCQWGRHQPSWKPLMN
Sequence of Nuclear respiratory factor 1 (Homo sapiens) (Q16656 whole entry, looked up): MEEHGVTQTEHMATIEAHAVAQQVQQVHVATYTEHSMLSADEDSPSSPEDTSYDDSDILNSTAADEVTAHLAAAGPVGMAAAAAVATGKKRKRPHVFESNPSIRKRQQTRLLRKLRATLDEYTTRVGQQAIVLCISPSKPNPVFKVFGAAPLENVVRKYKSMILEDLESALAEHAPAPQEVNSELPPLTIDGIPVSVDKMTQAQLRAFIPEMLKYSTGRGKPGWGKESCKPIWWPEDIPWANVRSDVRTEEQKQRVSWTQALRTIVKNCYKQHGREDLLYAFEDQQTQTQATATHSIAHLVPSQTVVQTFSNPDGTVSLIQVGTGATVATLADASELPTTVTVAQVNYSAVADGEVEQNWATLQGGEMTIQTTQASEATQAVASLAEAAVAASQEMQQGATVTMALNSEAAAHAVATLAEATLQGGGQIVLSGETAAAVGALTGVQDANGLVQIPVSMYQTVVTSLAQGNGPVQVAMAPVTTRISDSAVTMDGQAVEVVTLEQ
Sequence of Cellular tumor antigen p53 (Homo sapiens) (P04637 whole entry, looked up, the tested form may be a part): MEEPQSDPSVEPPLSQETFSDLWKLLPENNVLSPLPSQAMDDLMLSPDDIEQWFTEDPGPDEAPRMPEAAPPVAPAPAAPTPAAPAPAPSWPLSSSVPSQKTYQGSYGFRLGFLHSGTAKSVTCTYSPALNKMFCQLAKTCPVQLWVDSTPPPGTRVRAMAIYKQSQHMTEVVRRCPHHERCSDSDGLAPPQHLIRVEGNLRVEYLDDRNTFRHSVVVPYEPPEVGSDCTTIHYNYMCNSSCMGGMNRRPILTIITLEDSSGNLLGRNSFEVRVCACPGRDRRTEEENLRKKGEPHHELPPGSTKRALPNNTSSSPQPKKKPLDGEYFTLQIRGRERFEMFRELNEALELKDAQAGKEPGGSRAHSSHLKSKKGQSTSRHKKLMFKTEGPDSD
Sequence of Aryl hydrocarbon receptor (Homo sapiens) (P35869 whole entry, looked up): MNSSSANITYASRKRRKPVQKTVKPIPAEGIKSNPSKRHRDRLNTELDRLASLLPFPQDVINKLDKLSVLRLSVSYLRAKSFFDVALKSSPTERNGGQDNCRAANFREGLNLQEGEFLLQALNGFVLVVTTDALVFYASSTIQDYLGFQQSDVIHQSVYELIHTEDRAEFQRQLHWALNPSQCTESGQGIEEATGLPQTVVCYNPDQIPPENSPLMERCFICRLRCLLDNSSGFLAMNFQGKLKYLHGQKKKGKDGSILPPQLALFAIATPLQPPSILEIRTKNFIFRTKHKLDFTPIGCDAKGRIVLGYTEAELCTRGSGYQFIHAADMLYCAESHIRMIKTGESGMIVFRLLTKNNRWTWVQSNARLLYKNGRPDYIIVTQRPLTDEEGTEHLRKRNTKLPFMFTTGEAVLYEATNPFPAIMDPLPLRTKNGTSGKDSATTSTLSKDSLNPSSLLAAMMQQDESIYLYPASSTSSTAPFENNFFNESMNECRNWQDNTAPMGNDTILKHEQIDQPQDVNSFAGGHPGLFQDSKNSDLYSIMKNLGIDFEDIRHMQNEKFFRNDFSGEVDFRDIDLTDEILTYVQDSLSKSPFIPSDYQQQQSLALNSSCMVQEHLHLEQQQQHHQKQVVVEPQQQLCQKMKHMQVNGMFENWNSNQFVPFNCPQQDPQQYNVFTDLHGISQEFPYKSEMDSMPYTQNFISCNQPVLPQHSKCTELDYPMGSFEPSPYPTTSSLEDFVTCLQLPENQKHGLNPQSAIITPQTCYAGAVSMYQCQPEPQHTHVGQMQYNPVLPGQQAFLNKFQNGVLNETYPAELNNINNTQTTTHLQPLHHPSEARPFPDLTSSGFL

As usually defined, the AC50 is the concentration giving half of the maximal activity seen. Turning to `[CH3][Sn]([Cl])([Cl])[Cl]`, the outcome in [1], in experiment [2], in experiment [3], in [4], in experiment [5] and in [6] was inactive. Further, the compound was called inactive in [7], in [8], in [9], in experiment [10], in [11] and in [12]. Also, the outcome in experiment [13], in experiment [14], in experiment [15], in [17] and in [18] was inactive. Also, in [16], the AC50 was 57.6 µM (active).
Consider `O=[N+]([O-])c1ccc(Cl)cc1`, for which the compound was called inactive in [1], in [2], in experiment [3], in experiment [19], in [20] and in experiment [5]. The result in experiment [7], in [8], in experiment [9], in [10], in experiment [12] and in [13] was inactive. Moreover, the result in experiment [14], in experiment [15], in experiment [16], in [17] and in [18] was inactive.
Take `CCC(C)c1cc(C(C)(C)C)cc(-n2nc3ccccc3n2)c1O` (stereo not given): the result in experiment [1], in experiment [2], in experiment [3], in [4], in [20] and in [5] was inactive. For the same compound, the compound was classed as inactive in experiment [6], in experiment [7], in [8], in experiment [9], in experiment [10] and in experiment [12]. Besides, the outcome in experiment [13], in [14], in experiment [15], in experiment [16], in experiment [17] and in experiment [18] was inactive.
In the case of `CN(C)CCC#N`, the compound was called inactive in experiment [1], in experiment [2], in experiment [4], in [19], in experiment [5] and in [6]. Besides, the compound was classed as inactive in experiment [7], in experiment [8], in [9], in experiment [10], in experiment [12] and in [13]. Further, the call in experiment [14], in experiment [15], in [16], in experiment [17] and in experiment [18] was inactive.
